# Source: PubChem
# D2 PAM-1 – human D2 receptor positive allosteric modulation | DiscoveRx D2 beta-arrestin cells, luminescence, 90 min; 100% = 57 uM dopamine signal | potentiation, % (no concentration beside the values) | 360,000 tested, 0.23% active; in the data active = potentiation above about 50%; inconclusive = mostly about 30% to 49%
# Target sequence (P14416 whole entry, looked up): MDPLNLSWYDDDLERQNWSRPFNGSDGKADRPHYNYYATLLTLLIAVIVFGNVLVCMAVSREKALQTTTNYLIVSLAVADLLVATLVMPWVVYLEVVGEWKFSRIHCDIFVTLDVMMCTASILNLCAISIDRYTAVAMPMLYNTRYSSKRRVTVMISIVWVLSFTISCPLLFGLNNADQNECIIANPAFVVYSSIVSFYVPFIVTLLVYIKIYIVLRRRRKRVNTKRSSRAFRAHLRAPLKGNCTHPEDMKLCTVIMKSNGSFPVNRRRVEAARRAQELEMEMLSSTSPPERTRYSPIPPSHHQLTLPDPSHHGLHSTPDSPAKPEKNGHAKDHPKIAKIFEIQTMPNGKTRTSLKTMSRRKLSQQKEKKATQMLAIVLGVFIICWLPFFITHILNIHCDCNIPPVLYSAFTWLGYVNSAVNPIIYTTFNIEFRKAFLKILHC
#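 D2 cells co-treated with compound plus 50 nM dopamine (EC20) for 90 min at 37 deg C to detect potentiation. Beta-arrestin recruitment was read as enzyme-fragment luminescence after 1 h at ambient temperature. Full response was set by 57 uM dopamine.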
# D2 PAM-2 – positive allosteric modulators of human D2 dopamine receptor; P14416; HEK293 T-REx D2, calcium flux, EC20 dopamine potentiation; potentiation, % at 10 µM; 340,000 tested, 0.34% active;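 active = potentiation over 3 SD above the plate norm, cut at about 30% in these data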; also: 0% is about no effect
#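 Primary screen. Calcium kinetics in induced HEK293 T-REx D2 cells: compound pre-addition 180 s, EC20 dopamine, 180 s more.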
# D2 antag – antagonizes the human D2 dopamine receptor; P14416; HEK293 TREx D2 cells, calcium flux, dopamine EC80; inhibition, % at 10 µM; 340,000 tested, 2% active; in the data active = inhibition above about 30%; inactive = below that, where a call was filed; also: 0% is about no effect
#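 Calcium mobilization kinetics were recorded at 1 s intervals in tetracycline-induced HEK293 T-REx D2 cells, first for 180 s after compound addition and then 180 s after EC80 dopamine.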
# D2 ag-1 – agonists of human D2 dopamine receptor (beta-arrestin); activation, % (no concentration beside the values); DiscoveRx PathHunter D2 beta-arrestin, luminescence, 90 min; 100% = 57 uM dopamine signal; AID 624465; 360,000 tested, 0.084% active; in the data active = activation above about 40%; inconclusive = between about 15% and that limit
#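 Agonist mode: compounds alone added to overnight-plated D2 PathHunter cells for 90 min at 37 C, with 57 uM final dopamine (EC100) defining full response. Beta-arrestin recruitment detected by chemiluminescent reagent, read after 1 h at ambient temperature.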
# D2 ag-2 – D2 dopamine receptor (human) agonism | HEK293 T-REx D2 cells, calcium flux agonist mode | activation, % at 2 µM | 340,000 tested, 0.53% active | AID 485358;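 active = activation over 3 SD above normal in the single-dose calcium agonist read, cut at about 30% in these data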; also: 0% is about no effect
#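 Tetracycline-induced HEK293 Trex cells with D2 receptor force-coupled to calcium signaling, plated overnight at 30 C and loaded with no-wash calcium dye. Calcium flux read kinetically for 180 s after compound addition; responses flag agonists.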
# The depositor's hits bear a star; u = inconclusive; x = no result shown; ! = not confirmed by another sample. Shown are actives, neighbours in structure and some others; about 2.4% of the full set was active somewhere.
SMILES,D2 PAM-1,D2 PAM-2,D2 antag,D2 ag-1,D2 ag-2
COc1ccc(-n2c(=O)c3c4c(sc3n(Cc3ccccc3)c2=O)CN(C(C)=O)CC4)cc1OC,x,3,x,x,0
COc1ccc(C2=NN(C(=O)CSc3ncccn3)C(c3ccc(OC)cc3)C2)cc1 (stereo not given),-21,13,17,-2,1
CN1CCN(C(=O)CCN2C(=O)/C(=C/c3cccc(Br)c3)SC2=S)CC1,-8,3,31*,-3,0
Nc1ccc(C(=O)N/N=C2\CCCc3c2[nH]c2ccccc32)cc1,4,x,x,-4,x
CCN=c1scc(C)n1/N=C/c1ccc(O)c(O)c1O,117*,0,-8,49*,32*
Cc1csc(SCC(=O)Nc2cccc3nsnc23)n1,-4,4,33*,0,1
O=C(COc1ccc(Cl)cc1)Nc1ccc2c(c1)CCC2,-22,-23,39*,-2,1
COc1ccc(Cl)cc1NC(=O)C(C)N1CCN(C/C=C/c2ccccc2)CC1 (stereo not given),-33,-16,-11,-2,12
COc1ccc(CCNC(=O)c2ccc3nc(N4CCOCC4)sc3c2)cc1OC,5,4,12,-4,0
COc1ccc(N2CCN(C(CNS(=O)(=O)c3ccc(OC)c(C)c3)c3ccco3)CC2)cc1 (stereo not given),x,-6,x,x,1
Nc1nonc1/C(=N/O)N1CCN(CCO)CC1,-13,-18,51*,1,1
Cc1oc2ncnc(N3CCOCC3)c2c1C(=O)NCc1ccccc1,x,-11,x,x,x
CCOC(=O)c1ccc(CN(Cc2ccc(Cl)cc2Cl)S(=O)(=O)c2ccc(F)c(C)c2)cc1,x,-14,x,x,0
CCS(=O)(=O)N1Cc2ccccc2CC1C(=O)N(C)CC(=O)Nc1cccc(F)c1 (stereo not given),-10,-6,41*,-5,1
CN1CCC(NC(=O)c2cccc(Oc3ccccc3)c2)CC1,-38,-8,70*,-4,-1
CCCCn1c(N)c(N(CCC(C)C)C(=O)c2cccc(N3C(=O)c4ccccc4C3=O)c2)c(=O)[nH]c1=O,-11,x,x,-1,x
COc1ccc(NC(=O)CSc2ccccn2)c([N+](=O)[O-])c1,-5,-3,31*,7,0
Cc1ccc(-c2nc3nc(C)cc(N4CCN(c5cc(Cl)ccc5C)CC4)n3n2)cc1,x,6,x,x,1
CCc1noc(C)c1C(=O)NNC(=O)c1nn(C)c(=O)c2ccccc12,-1,-6,57*,-3,0
Cc1ccc(OCCCCN(C)Cc2ccccc2)c(Br)c1,-42,-25,1,-1,-1
CC1CCCCC1NC(=O)C1CCN(c2c3c(nc4ncnn24)CCC3)CC1 (stereo not given),0,-2,34*,-4,-2
Cc1ccc2c(c1)C(c1ccc(F)cc1)N(C(=O)c1cccc(C(F)(F)F)c1)CC(=O)N2 (stereo not given),x,-10,x,x,-1
CCOC(=O)c1ccc2c(c1)N(Cc1cccc(C(F)(F)F)c1)C(=O)c1ccccc1S2(=O)=O,x,-2,x,x,0
N/C(=N\OC(=O)c1ccco1)c1cccc(Br)c1,23,0,12,6,0
O=C(CCC(=O)N1CCc2ccccc21)Nc1ccccc1,-10,-9,36*,-2,0
SMILES,D2 PAM-1,D2 PAM-2,D2 antag,D2 ag-1,D2 ag-2
CS(=O)(=O)N1CCC(C(=O)Nc2ccc(OCc3ccccc3)cc2)CC1,-1,8,45*,-1,1
COc1ccccc1OC(=O)CCN1c2ccccc2Sc2ccccc21,7,1,-3,2,-1
N/C(Cc1ccc(Cl)cc1)=N\OC(=O)c1cccc2ccccc12,86*,-9,-7,u,2
Cc1noc(C)c1CSc1nc2ccccc2n1CCc1ccccc1,-10,35*,-13,-2,-1
Cc1occc1C(=O)N/N=C/c1ccccc1[N+](=O)[O-],-2,7,35*,-2,0
CCOc1ccc(CCNC(=O)c2ccc(-c3nc(CSc4ccccc4)c(C)o3)cc2)cc1,x,-5,x,x,0
CC1(C(=O)NNC(=O)c2cccc([N+](=O)[O-])c2)CC1(Br)Br (stereo not given),-4,-4,2,2,0
COc1ccc(Cl)cc1C(=O)NCCS(=O)(=O)N1CCN(c2ccccc2OC)CC1,x,-11,x,x,x
O=C(Nc1cccc2ccccc12)c1ccc([N+](=O)[O-])o1,8,-11,1,2,0
CCOc1ccc(NC(=S)N2CCN(S(=O)(=O)c3ccccc3)CC2)cc1,4,-9,16,-2,39*
O=C(N/N=C/c1ccccc1OC(F)F)C1=COCCO1,1,-3,33*,1,1
COc1ccc(-n2cc(CNCCc3cscn3)c(-c3ccccc3Cl)n2)cc1,-22,-21,48*,1,0
CCO/C=C1\SC(=S)N(c2ccc(Cl)cc2)C1=O,-9,4,-8,-5,0
CCOC(=O)CSc1nnc(Cc2ccccc2)n1-c1cccc(Cl)c1,0,32*,-3,-5,1
COc1ccc(NC(=O)c2cn(-c3ccccc3)nc2-c2cc3ccccc3o2)cc1,-1,-10,-2,-3,0
Cc1nc2ccccc2n1CCC(=O)O,21,-1,6,0,0
O=C(Nc1ccnn1C1CCN(CCCc2ccccc2)CC1)c1cccc(F)c1,-19,-2,28,0,34*
COc1ccc(C2C(C#N)=C(C)NC3=C2S(=O)(=O)c2ccccc23)cc1 (stereo not given),-16,32*,-24,-4,0
O=C(c1cc2ccccc2o1)N1CCN(Cc2ccc3c(c2)OCO3)CC1,-33,-19,78*,-1,-1
Cc1ccc(CNC(=O)c2ccccc2NC(=O)c2nsc3ccccc23)cc1,x,-5,x,x,1
O=c1c2ccccc2ncn1Cc1ccccc1,-5,14,12,0,0
Cc1cccc(-c2nc(CSc3nc4c(c(=O)[nH]3)CCC4)c(C)o2)c1,8,8,43*,8,0
Cc1cc(C)c(-c2csc(NC(=O)C3=COCCO3)n2)cc1C,-18,3,32*,-1,-1
CCCCC(=O)N/N=C/c1ccc(N2CCOCC2)c([N+](=O)[O-])c1,-5,8,59*,-1,1
Cn1c(SCC(=O)NCc2ccc(F)cc2)ncc(C(=O)Nc2ccccc2)c1=O,-33,9,32*,-4,0
CCOc1ccc(NC(=O)c2cnn(-c3ccc(C)c(Cl)c3)c2C2CCNCC2)cc1,x,2,x,x,x
Cc1cc(C)c(C#N)c(N2CCN(Cc3ccc4c(c3)OCO4)CC2)n1,-37,-20,98*,-6,0
